# PubChem BioAssay (EPA / NIEHS)
# Inconclusive results are not listed. Where a structure was tested more than once in an assay, its records may differ in their call. The source made the active and inactive calls. The calls were made as follows, unless noted: active = hit-call score of the fitted dose curve at least 0.9, where 1 is the maximum; inconclusive = response in the unintended direction; inactive = score below 0.9.
# How the values were obtained:
# [1] = biological target: Estrogen receptor (Homo sapiens) (UniProt P03372); experiment: OT_ERa_GFPERaERE_0480: Odyssey Thera (OT) 8-hour HeLa Transcription Induction Assay for Estrogen Receptor (AID 2283381; active = hit-call score of the fitted dose curve at least 0.9, where 1 is the maximum; inactive = score below 0.9)
# Chain of Estrogen receptor (Homo sapiens) (P03372 whole entry, looked up): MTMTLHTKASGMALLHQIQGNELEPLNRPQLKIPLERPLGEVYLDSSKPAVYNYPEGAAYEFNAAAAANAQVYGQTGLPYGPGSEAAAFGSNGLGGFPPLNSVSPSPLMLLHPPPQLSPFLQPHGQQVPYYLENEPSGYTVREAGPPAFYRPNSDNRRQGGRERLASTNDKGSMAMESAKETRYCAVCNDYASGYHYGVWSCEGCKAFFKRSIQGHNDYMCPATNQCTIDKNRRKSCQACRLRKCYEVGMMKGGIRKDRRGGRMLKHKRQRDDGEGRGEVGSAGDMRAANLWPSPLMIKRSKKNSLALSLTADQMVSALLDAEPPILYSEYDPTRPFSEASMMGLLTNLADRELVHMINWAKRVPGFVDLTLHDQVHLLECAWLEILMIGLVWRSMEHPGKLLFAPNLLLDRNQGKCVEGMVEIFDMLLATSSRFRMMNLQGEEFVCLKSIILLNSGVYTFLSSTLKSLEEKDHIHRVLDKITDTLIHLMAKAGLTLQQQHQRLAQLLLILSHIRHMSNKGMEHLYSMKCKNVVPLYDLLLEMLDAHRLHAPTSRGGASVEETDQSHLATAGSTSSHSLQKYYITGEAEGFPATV
# In short: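 Cells (HeLa) receive compound; after 8 h, reporter fluorescence is imaged and quantified by high-content analysis. Gain-of-signal relative to DMSO gives the endpoint.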
# [2] = biological target: Estrogen receptor (Homo sapiens) (UniProt P03372); experiment: OT_ERa_GFPERaERE_0120: Odyssey Thera (OT) 2-hour HeLa Transcription Induction Assay for Estrogen Receptor (AID 2283382)
# In short: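 Measures ESR1 pathway reporter gain-of-signal in HeLa cells after a 2-hour treatment, detected as fluorescent protein induction by microscopy, DMSO as baseline.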
# [3] = biological target: Retinoic acid receptor RXR-alpha (Homo sapiens) (UniProt P19793); experiment: OT_NURR1_NURR1RXRa_1440: Odyssey Thera (OT) 24-hour HEK293T Protein Complementation Assay for Nurr1/retinoid X receptor (RXR) (AID 2283386)
# Chain of Retinoic acid receptor RXR-alpha (Homo sapiens) (P19793 whole entry, looked up, the tested form may be a part): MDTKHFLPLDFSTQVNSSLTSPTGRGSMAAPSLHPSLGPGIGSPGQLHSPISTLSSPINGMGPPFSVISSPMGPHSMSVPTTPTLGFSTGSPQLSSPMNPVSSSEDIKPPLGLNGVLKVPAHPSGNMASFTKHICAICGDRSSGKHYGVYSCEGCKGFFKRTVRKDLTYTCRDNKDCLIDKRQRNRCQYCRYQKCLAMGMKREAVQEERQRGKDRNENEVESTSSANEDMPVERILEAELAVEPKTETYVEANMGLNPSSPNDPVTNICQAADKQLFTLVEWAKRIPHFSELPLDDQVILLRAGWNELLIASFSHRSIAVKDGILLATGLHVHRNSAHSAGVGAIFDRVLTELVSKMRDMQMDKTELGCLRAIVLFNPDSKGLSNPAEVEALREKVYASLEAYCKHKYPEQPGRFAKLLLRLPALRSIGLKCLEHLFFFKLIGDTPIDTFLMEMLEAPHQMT
# In short: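 Measured as fluorescence from a reconstituted split reporter, this 24 h HEK293T complementation assay scores compound-induced gain of Nurr1/RXRα association relative to DMSO.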
# [4] = biological target: Peroxisome proliferator-activated receptor gamma (Homo sapiens) (UniProt P37231); experiment: OT_PPARg_PPARgSRC1_1440: Odyssey Thera (OT) 24-hour Protein-Complementation Assay for Peroxisome Proliferator-activated Receptor Gamma/ SRC-1 Co-activator (AID 2283388)
# Chain of Peroxisome proliferator-activated receptor gamma (Homo sapiens) (P37231 whole entry, looked up, the tested form may be a part): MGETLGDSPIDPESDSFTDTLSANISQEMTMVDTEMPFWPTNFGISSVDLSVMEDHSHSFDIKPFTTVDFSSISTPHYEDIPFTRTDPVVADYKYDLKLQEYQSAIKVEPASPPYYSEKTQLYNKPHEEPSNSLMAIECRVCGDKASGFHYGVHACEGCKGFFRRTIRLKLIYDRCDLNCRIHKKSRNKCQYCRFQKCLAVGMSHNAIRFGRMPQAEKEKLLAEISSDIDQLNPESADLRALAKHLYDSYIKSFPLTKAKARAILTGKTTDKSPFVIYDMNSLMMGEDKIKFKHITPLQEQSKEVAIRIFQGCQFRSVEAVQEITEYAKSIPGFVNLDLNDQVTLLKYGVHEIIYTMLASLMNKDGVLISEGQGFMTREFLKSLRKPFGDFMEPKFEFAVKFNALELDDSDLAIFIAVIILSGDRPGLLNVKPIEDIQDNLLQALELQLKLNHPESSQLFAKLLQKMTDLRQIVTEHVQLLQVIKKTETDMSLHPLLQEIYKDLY
# In short: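 HEK293T transiently transfected with PPARg/SRC-1 split-Venus YFP fusions 48 h before dosing, then treated 24 h at 37C. Fixed cells imaged; nuclear/cytoplasmic 488 nm fluorescence ratio, gain of signal versus DMSO.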
# [5] = read-out: Tumor necrosis factor receptor superfamily member 6 (Homo sapiens) (UniProt P25445); experiment: LTEA_HepaRG_FAS: Life Technologies and Expression Analysis (LTEA) Assay for Fas cell surface death receptor (FAS) using HepaRG (AID 2283447; active = hit-call score of the fitted dose curve at least 0.9, where 1 is the maximum; inactive = score below 0.9); conditions: mRNA level, 48 h; actives raise or lower the signal
# In short: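 FAS transcript level was measured by TaqMan qRT-PCR against three housekeeping genes after 48 h chemical exposure. Cells were HepaRG, 0.5% DMSO vehicle, with a top concentration of 100 uM and half-log dilutions over eight points, in duplicate.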
# [6] = read-out: Fatty acid synthase (Homo sapiens) (UniProt P49327); experiment: LTEA_HepaRG_FASN: Life Technologies and Expression Analysis (LTEA) Assay for Fatty Acid Synthase (FASN) using HepaRG (AID 2283448; active = hit-call score of the fitted dose curve at least 0.9, where 1 is the maximum; inactive = score below 0.9;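 as to AC50: differentiated human HepaRG liver cells in serum-free induction medium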); conditions: mRNA level, 48 h; actives raise or lower the signal
# In short: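 Transcript-level assay: HepaRG liver cells are treated for 48 h across an eight-point range topping at 100 uM, and FASN mRNA, normalized to three housekeeping genes, is compared with DMSO controls in both directions.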
# [7] = biological target: Retinoic acid receptor RXR-alpha (Homo sapiens) (UniProt P19793); experiment: OT_NURR1_NURR1RXRa_0480: Odyssey Thera (OT) 8-hour HEK293T Protein Complementation Assay for Nurr1/retinoid X receptor (RXR) (AID 2283385)
# In short: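 Compounds are applied to HEK293T cells carrying Nurr1 and RXRα linked to reporter fragments. After 8 h, fluorescence intensity reports heterodimer formation, with DMSO as baseline.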
# [8] = biological target: Peroxisome proliferator-activated receptor gamma (Homo sapiens) (UniProt P37231); experiment: OT_PPARg_PPARgSRC1_0480: Odyssey Thera (OT) 8-hour Protein-Complementation Assay for Peroxisome Proliferator-activated Receptor Gamma / SRC-1 Co-activator (AID 2283387)
# In short: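 Split-YFP (IFP1/IFP2) PPARg/SRC-1 reporter, HEK293T, 37 °C, 5% CO2; 8 h compound; formaldehyde fix + Draq5; high-content imaging, N/C ratio, ≥350 cells/image, positive direction vs DMSO.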
# [9] = CEETOX_H295R_11DCORT: CeeTox H295R High-throughput Steroidogenesis Assay for 11-Deoxycortisol (11DCORT) (AID 2283432; active = hit-call score of the fitted dose curve at least 0.9, where 1 is the maximum; inactive = score below 0.9); conditions: actives raise or lower the signal
# In short: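 Steroidogenesis in human H295R cells: 48 h chemical exposure after forskolin priming, 11-deoxycortisol measured by LC-MS/MS.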
# [10] = CEETOX_H295R_OHPREG: CeeTox H295R High-throughput Steroidogenesis Assay for OH-Pregnenolone (OHPREG) (AID 2283434; active = hit-call score of the fitted dose curve at least 0.9, where 1 is the maximum; inactive = score below 0.9); conditions: actives raise or lower the signal
# In short: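 Hormone levels in spent medium were measured by tandem mass spectrometry following liquid-liquid extraction. Cells (H295R) had been forskolin-stimulated (10 uM, 48 h) before a 48 h chemical exposure at 0.1% DMSO, with activity fitted in both directions against DMSO.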
# [11] = CEETOX_H295R_OHPROG: CeeTox H295R High-throughput Steroidogenesis Assay for OH-Progesterone (OHPROG) (AID 2283435; active = hit-call score of the fitted dose curve at least 0.9, where 1 is the maximum; inactive = score below 0.9;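 as to AC50: human adrenal H295R cells primed 48 h with 10 µM forskolin; 17alpha-hydroxyprogesterone secreted into medium measured by HPLC-MS/MS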); conditions: actives raise or lower the signal
# In short: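 Secreted 17alpha-hydroxyprogesterone is read by tandem MS from media of forskolin-primed H295R cells dosed with chemical for 48 h. Activity is fitted in both directions against DMSO baseline; cytotoxic concentrations are re-tested diluted.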
# [12] = CEETOX_H295R_CORTIC: CeeTox H295R High-throughput Steroidogenesis Assay for Corticosterone (CORTIC) (AID 2283437; active = hit-call score of the fitted dose curve at least 0.9, where 1 is the maximum; inactive = score below 0.9;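 also: corticosterone secreted into medium quantified by mass spectrometry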); conditions: actives raise or lower the signal
# In short: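 Corticosterone secreted into medium is measured by reverse-phase HPLC with tandem MS following liquid-liquid extraction. Cells are forskolin-stimulated (10 uM, 48 h) before 48 h test exposure; activity fitted in both directions against DMSO.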
# [13] = CEETOX_H295R_CORTISOL: CeeTox H295R High-throughput Steroidogenesis Assay for Cortisol (AID 2283438; active = hit-call score of the fitted dose curve at least 0.9, where 1 is the maximum; inactive = score below 0.9;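 also: cortisol secreted into medium quantified by LC-MS/MS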); conditions: actives raise or lower the signal
# In short: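 Human adrenocortical H295R cells (passage ≤10) received test chemicals for 48 h after forskolin priming. Secreted cortisol was measured by LC-MS/MS.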
# [14] = CEETOX_H295R_DOC: CeeTox H295R High-throughput Steroidogenesis Assay for DOC (AID 2283439; active = hit-call score of the fitted dose curve at least 0.9, where 1 is the maximum; inactive = score below 0.9); conditions: actives raise or lower the signal
# In short: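 Secreted DOC was quantified from H295R media by HPLC-MS/MS after 48 h chemical exposure following 48 h forskolin (10 uM) prestimulation. Values were fitted in both directions relative to DMSO, the negative control and baseline.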
# [15] = CEETOX_H295R_ESTRADIOL: CeeTox H295R High-throughput Steroidogenesis Assay for Estradiol (AID 2283440; active = hit-call score of the fitted dose curve at least 0.9, where 1 is the maximum; inactive = score below 0.9;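 also: estradiol secreted into medium quantified by LC-MS/MS after dansyl derivatisation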); conditions: actives raise or lower the signal
# In short: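 H295R cells pre-stimulated 48 h with 10 uM forskolin, then exposed 48 h to chemical in 0.1% DMSO. Medium estradiol quantified by MTBE extraction, dansyl derivatisation and HPLC-MS/MS; bidirectional fit versus DMSO; MTT viability required >/=70%.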
# [16] = CEETOX_H295R_ESTRONE: CeeTox H295R High-throughput Steroidogenesis Assay for Estrone (AID 2283441; active = hit-call score of the fitted dose curve at least 0.9, where 1 is the maximum; inactive = score below 0.9;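 also: estrone secreted into medium measured by LC-MS/MS after dansyl derivatization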); conditions: actives raise or lower the signal
# In short: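 H295R cells; 48 h forskolin (10 uM) prestimulation; 48 h compound exposure, 0.1% DMSO final. Medium estrone: MTBE extraction, dansyl derivatization, HPLC-MS/MS. Bidirectional fit vs DMSO.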
# [17] = CEETOX_H295R_PROG: CeeTox H295R High-throughput Steroidogenesis Assay for Progesterone (PROG) (AID 2283442; active = hit-call score of the fitted dose curve at least 0.9, where 1 is the maximum; inactive = score below 0.9); conditions: actives raise or lower the signal
# In short: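 H295R adrenal cells prestimulated 48 h with 10 uM forskolin, then exposed 48 h to test chemical in 0.1% DMSO. Progesterone in medium quantified by HPLC-MS/MS after MTBE extraction; viability checked by MTT in same wells.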
# Chain of Fatty acid synthase (Homo sapiens) (P49327 whole entry, looked up): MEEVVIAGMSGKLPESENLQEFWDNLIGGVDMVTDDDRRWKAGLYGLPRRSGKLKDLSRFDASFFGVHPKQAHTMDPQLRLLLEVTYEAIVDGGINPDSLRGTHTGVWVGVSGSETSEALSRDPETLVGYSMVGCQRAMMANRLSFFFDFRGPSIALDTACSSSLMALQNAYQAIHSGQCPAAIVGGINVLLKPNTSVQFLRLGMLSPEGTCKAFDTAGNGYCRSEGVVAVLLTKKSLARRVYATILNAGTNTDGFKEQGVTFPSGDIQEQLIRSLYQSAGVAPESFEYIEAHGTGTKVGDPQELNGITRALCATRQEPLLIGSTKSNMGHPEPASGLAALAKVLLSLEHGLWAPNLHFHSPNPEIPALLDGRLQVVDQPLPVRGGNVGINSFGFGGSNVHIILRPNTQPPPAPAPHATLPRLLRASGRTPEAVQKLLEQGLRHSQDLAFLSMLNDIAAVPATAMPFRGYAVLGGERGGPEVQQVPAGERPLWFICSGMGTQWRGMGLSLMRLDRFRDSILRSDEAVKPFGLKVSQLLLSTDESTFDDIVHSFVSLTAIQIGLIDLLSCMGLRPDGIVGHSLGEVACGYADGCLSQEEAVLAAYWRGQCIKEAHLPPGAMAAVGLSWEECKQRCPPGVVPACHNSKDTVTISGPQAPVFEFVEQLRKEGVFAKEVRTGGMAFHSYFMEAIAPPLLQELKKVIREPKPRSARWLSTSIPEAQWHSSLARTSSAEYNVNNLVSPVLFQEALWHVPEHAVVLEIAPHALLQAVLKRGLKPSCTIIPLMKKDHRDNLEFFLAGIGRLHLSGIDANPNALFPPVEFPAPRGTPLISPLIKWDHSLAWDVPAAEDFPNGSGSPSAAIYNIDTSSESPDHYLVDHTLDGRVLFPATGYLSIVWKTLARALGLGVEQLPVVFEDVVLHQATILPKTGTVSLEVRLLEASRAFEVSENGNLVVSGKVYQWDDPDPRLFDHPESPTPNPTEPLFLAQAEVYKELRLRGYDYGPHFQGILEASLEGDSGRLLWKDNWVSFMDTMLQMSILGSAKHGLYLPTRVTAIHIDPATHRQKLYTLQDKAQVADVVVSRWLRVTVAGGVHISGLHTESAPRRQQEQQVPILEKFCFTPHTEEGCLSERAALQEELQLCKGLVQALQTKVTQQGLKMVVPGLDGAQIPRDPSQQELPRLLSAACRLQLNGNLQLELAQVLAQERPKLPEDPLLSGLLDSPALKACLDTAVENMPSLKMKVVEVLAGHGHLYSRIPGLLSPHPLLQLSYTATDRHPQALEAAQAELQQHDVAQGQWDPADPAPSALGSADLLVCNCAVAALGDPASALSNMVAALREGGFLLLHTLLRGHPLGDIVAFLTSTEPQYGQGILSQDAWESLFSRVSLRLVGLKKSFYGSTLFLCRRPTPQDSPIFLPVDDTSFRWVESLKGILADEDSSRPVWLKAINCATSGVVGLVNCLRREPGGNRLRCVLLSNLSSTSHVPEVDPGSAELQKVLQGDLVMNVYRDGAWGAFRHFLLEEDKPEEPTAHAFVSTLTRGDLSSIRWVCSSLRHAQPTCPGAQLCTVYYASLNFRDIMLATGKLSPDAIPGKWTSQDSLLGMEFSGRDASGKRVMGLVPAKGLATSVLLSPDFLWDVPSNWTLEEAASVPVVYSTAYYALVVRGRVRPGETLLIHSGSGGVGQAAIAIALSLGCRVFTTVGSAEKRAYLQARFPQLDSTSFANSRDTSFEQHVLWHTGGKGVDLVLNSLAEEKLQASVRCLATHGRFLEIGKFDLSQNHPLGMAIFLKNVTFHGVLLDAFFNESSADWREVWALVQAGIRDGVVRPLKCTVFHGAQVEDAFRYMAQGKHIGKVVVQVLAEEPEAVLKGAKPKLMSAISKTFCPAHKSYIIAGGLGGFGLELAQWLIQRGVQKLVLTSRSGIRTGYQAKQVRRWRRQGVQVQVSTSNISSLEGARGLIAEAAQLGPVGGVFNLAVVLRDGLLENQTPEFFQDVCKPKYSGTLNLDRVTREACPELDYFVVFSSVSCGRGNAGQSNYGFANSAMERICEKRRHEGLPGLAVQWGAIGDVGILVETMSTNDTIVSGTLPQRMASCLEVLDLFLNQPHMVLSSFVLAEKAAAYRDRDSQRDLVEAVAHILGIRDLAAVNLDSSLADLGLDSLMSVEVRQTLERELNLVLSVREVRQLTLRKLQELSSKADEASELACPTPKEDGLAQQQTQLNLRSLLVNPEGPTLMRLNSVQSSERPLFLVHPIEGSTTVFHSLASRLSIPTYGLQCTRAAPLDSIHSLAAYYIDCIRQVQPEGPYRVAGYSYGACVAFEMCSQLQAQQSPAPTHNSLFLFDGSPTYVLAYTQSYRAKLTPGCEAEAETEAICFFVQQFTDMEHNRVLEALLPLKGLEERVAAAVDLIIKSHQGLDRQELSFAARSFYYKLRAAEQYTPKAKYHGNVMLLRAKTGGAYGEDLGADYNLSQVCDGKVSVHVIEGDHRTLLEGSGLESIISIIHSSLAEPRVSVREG
compound,measurement,setting,value
CCCC(=O)OCC,outcome,[1],inactive
same,outcome,[2],inactive
same,outcome,[3],inactive
same,outcome,[4],inactive
same,outcome,[5],inactive
same,outcome,[6],inactive
C=CC(=C)CCC=C(C)C,outcome,[1],inactive
same,outcome,[2],inactive
same,outcome,[7],inactive
same,outcome,[3],inactive
same,outcome,[8],inactive
same,outcome,[4],inactive
same,outcome,[5],inactive
same,outcome,[6],inactive
C=CCCCCCCCCC(=O)O,outcome,[1],inactive
same,outcome,[2],inactive
same,outcome,[7],inactive
same,outcome,[3],inactive
same,outcome,[4],inactive
same,outcome,[9],inactive
same,AC50,[10],36.5 µM (active)
same,outcome,[11],inactive
same,outcome,[12],inactive
same,outcome,[13],inactive
same,outcome,[14],inactive
same,outcome,[15],inactive
same,outcome,[16],inactive
same,outcome,[17],inactive
same,outcome,[5],inactive
same,outcome,[6],inactive
CC(C)=CCCC(C)CCO (stereo not drawn),outcome,[1],inactive
same,outcome,[2],inactive
same,AC50,[7],90.2 µM (active)
same,outcome,[7],inactive
same,outcome,[3],inactive
same,outcome,[8],inactive
same,outcome,[4],inactive
same,outcome,[5],inactive
same,outcome,[6],inactive
O=P(OC(CCl)CCl)(OC(CCl)CCl)OC(CCl)CCl,outcome,[1],inactive
same,outcome,[2],inactive
same,outcome,[7],inactive
same,outcome,[3],inactive
same,outcome,[8],inactive
same,outcome,[4],inactive
same,AC50,[5],0.232 µM (active)
same,AC50,[6],50 µM (active)
Cc1ccc(S(=O)(=O)O)cc1C,outcome,[1],inactive
same,outcome,[2],inactive
same,outcome,[7],inactive
same,outcome,[3],inactive
same,outcome,[4],inactive
same,outcome,[5],inactive
same,outcome,[6],inactive
COc1cccc(-c2ccc(/C=C\CN3CCCCCC3)cc2Cl)c1,outcome,[1],inactive
same,outcome,[2],inactive
same,AC50,[7],10.3 µM (active)
same,outcome,[4],inactive
same,outcome,[9],inactive
same,outcome,[10],inactive
same,outcome,[11],inactive
same,outcome,[12],inactive
same,outcome,[13],inactive
same,outcome,[14],inactive
same,outcome,[15],inactive
same,outcome,[16],inactive
same,outcome,[17],inactive
same,AC50,[5],77.5 µM (active)
same,AC50,[6],45.2 µM (active)
COc1ccc(-n2nc(C(F)F)cc2-c2ccc(S(C)=O)cc2)cc1 (stereo not drawn),outcome,[1],inactive
same,outcome,[2],inactive
same,outcome,[7],inactive
same,outcome,[3],inactive
same,outcome,[4],inactive
same,outcome,[9],inactive
same,outcome,[10],inactive
same,outcome,[11],inactive
same,outcome,[12],inactive
same,outcome,[13],inactive
same,outcome,[14],inactive
same,outcome,[17],inactive
same,outcome,[5],inactive
same,outcome,[6],inactive
Nc1ccc(Nc2ccccc2)cc1,outcome,[1],inactive
same,outcome,[2],inactive
same,outcome,[7],inactive
same,outcome,[3],inactive
same,outcome,[8],inactive
same,outcome,[4],inactive
same,outcome,[9],inactive
same,AC50,[10],83.7 µM (active)
same,AC50,[11],13.9 µM (active)
same,outcome,[12],inactive
same,AC50,[13],65.8 µM (active)
same,AC50,[14],4.03 µM (active)
same,outcome,[17],inactive
same,outcome,[5],inactive
same,outcome,[6],inactive
